# Reference: PubChem BioAssay AID1508602 (The Scripps Research Institute Molecular Screening Center, 2020)
# Hit rate of the full screen: of about 650,000 compounds, about 6,800 (1%) were called active. This is one part of a sample in which actives are shown more often than they occur. Unmarked numbers belong to inactive results. No stated cut-off is given here; in the data, active means activation above about 4.9%; inactive means the rest.
# Molecular target: G-protein coupled receptor 151 (Homo sapiens) (UniProt Q8TDV0)
# Sequence (Q8TDV0 whole entry, looked up): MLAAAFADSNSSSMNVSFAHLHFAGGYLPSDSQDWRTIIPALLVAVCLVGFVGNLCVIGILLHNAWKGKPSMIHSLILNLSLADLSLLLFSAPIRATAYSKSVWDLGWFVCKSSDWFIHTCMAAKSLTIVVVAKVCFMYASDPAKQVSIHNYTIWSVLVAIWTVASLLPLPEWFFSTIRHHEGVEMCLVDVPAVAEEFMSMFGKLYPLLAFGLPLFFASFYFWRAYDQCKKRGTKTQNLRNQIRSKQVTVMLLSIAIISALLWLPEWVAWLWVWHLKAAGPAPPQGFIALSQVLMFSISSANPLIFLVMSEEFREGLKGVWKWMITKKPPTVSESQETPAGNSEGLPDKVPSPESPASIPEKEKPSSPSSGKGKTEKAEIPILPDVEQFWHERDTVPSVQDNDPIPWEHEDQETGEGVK
# Assay: activators of human GPR151, primary screen, cell-based, PathHunter beta-arrestin, luminescence (AID 1508602);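 further: 0% = median of compound wells and 100% = cells with positive control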
# Conditions: PathHunter beta-arrestin GPR151 cells, at 11.2 µM, active compounds read high
row,Structure (SMILES),activation
1,C=CCN(c1ccc(C(=O)Nc2cc(C)cc(C)c2)cc1)S(C)(=O)=O,-0.236%
2,CCSc1nnc(CC(N)=O)c2ccccc12,-0.522%
3,COc1ccc(NC(=S)N2CCN(S(=O)(=O)c3ccc(F)cc3)CC2)c(OC)c1,8.74% (active)
4,C=CCn1c2ccccc2c2nnc(SC(CC)C(=O)Nc3nc(C)c(C(=O)OCC)s3)nc21 (configuration not stated),-0.843%
5,Cc1ccc(C2=NC(c3cc(Br)ccc3F)NC(c3cc(Cl)ccc3O)C2)cc1 (configuration not stated),10.7% (active)
6,COc1cc(Nc2cc(N3CCN(c4ccc(F)cc4)CC3)c3noc4c3c2C(=O)c2ccccc2-4)cc(OC)c1OC,5.65% (active)
7,Cc1ccc(Cl)cc1NC(=O)C1CC(=O)c2ccccc21 (configuration not stated),0.739%
8,O=C(Nc1cccc(N2CCC(NCc3ccon3)CC2)c1)c1cccnc1,5.91% (active)
9,CCCNC(=O)c1cc(NC2CCN(Cc3ccccc3)CC2)nc2ccccc12,0.365%
10,O=C(N/N=C\C=C\c1ccccc1)c1ccccn1,8.89% (active)
11,CC(=O)C1=C(O)C(=O)N(CC#N)C1c1ccc(F)cc1 (configuration not stated),-0.438%
12,FC(F)(F)c1cccc(CNc2ccnc(N3CCOCC3)n2)c1,0.285%
13,O/N=C(\C(=N\O)c1ccccc1)c1ccccc1,-0.0395%
14,CC(C)n1c(Nc2ccc3ncccc3c2)nc2c(N)ncnc21,0.875%
15,COc1ccc(NCN2C(=O)c3cc(Cl)c(Cl)cc3C2=O)cc1,-1.71%
16,c1ccc(CN2CCC(Nc3nnnn3-c3ccccc3)CC2)cc1,0.295%
17,O=C(COc1ccc(Cl)cc1)Nc1ccc(F)c(F)c1,0.102%
18,COc1cc(CO)cc(Cl)c1OCc1ccccc1,0.149%
19,Cc1ccc2c(c1)N(CC(=O)N1CCC(C)CC1)C(=O)c1cccnc1O2,5.35% (active)
20,Cn1c2ccccc2c2nnc(SCC(=O)Nc3ccc(Cl)cn3)nc21,-1.79%
21,CCOC(=O)c1c(-c2ccc(C)cc2)csc1NC(=O)CNCCCO,0.601%
22,COCCNC(=O)c1cn(C[C@H]2CCCN(C(=O)c3conc3C)C2)nn1,1.06%
23,NC(C(=O)N1CCN(C(=O)Nc2ccc3[nH]ncc3c2)CC1)c1cccc(Br)c1 (configuration not stated),-1.09%

row,Structure (SMILES),activation
1,COC1(C(F)(F)F)NC(=O)N(c2ccccc2)C1=O (configuration not stated),-1.06%
2,CC1C(=O)NC(=O)N1c1ccc(Cl)cc1 (configuration not stated),2.6%
3,O=C(Cc1cccs1)Nn1c(-c2cccc([N+](=O)[O-])c2)nc2ccccc2c1=O,5.65% (active)
4,Cc1sc(NC(=O)Cc2ccc([N+](=O)[O-])cc2)c(C#N)c1-c1ccccc1,-0.519%
5,COc1ccc(S(=O)(=O)Oc2ccc(Cl)c3cccnc23)cc1OC,2.28%
6,COc1cc(OC)cc(-c2nc3ccccc3c(=O)n2NC(=O)Cc2cccs2)c1,1.45%
7,Nc1nc(SCc2cccc3ccccc23)c2[nH]cnc2n1,-0.0695%
8,O=C(/C=C/c1cccc([N+](=O)[O-])c1)Nn1c(-c2cccs2)nc2ccccc2c1=O,1.05%
9,COc1ccc(/C=C(\C#N)C(=O)Nc2cccc(S(=O)(=O)N3CCCCC3)c2)cc1,6.12% (active)
10,C/C(=N\Nc1nc2c(c(=O)[nH]c(=O)n2C)n1CC(C)O)c1ccc(O)cc1 (configuration not stated),-2.73%
11,O=C(CN1C(=O)CCC1=O)NC(c1ccccc1)c1ccccc1,-0.973%
12,COc1cc(CN2CCN(CC3CCCCC3)C(CCO)C2)ccc1O (configuration not stated),-0.725%
13,CCOC(=O)c1sc2nc(SCC(=O)NCc3ccccc3Cl)n(Cc3ccc(Cl)cc3)c(=O)c2c1C,-0.0258%
14,CCOC(=O)C1=CN(Cc2ccc(Cl)cc2)C=C(C(=O)OCC)C1c1cc(Br)c(O)c(OC)c1,3.19%
15,CCN1CCN(C(=O)Cn2nc(Cc3cccnc3)c3ccccc3c2=O)CC1,1.14%
16,CC(C(=O)NCCN1CCOCC1)n1c2ccccc2c2cn[nH]c(=O)c21 (configuration not stated),6.21% (active)
17,Cc1cc(Oc2ncnc(N)c2[N+](=O)[O-])cc(C(C)C)c1,1.22%
18,O=C1NC2(CCN(CC3CCC=CO3)CC2)Oc2ccccc21 (configuration not stated),-0.166%
19,Cc1ccc(C)c(NC(=O)CN(C)S(=O)(=O)c2ccc3nc(-c4ccccc4)[nH]c3c2)c1,-2.02%
20,CC(=O)Nc1nc(C)c(-c2csc(Nc3ccc(C)cc3)n2)s1,0.136%
21,C[C@@H](c1ccccc1)N1C(=O)[C@H]2[C@H]3[C@H](O)C=CC(=O)[C@@H]3CC[C@H]2C1=O,-1.71%
22,CCOC(=O)CSc1nc2sc(C(=O)OCC)c(C)c2c(=O)n1Cc1ccccc1,2.6%
23,CCOC(=O)c1cccc(NC(=O)/C=C/c2ccc(Cl)cc2)c1,-0.517%

row,Structure (SMILES),activation
1,Cc1ccc(C(C)C)c(OCCNC(=O)c2cccs2)c1,0.446%
2,O=C(CN1C(=O)S/C(=C\c2ccc(Cl)s2)C1=O)Nc1ccccc1F,7.92% (active)
3,Nc1nc(NC(=O)/C=C/c2ccc(Cl)cc2)nn1-c1ccccc1,0.321%
4,Cc1ccc(C(=O)NCC(=O)OCC(=O)N(C(C)C)C(C)C)cc1C,-0.906%
5,O=C(c1cn[nH]c1-c1ccc([N+](=O)[O-])cc1)N1CCOCC1,-0.121%
6,O=C(Cc1csc(SCc2cccc(Cl)c2)n1)NC1CCCC1,-0.537%
7,CC/C(Cc1ccccc1)=N\NC(=O)c1ccccc1,-1.22%
8,CCCCC(=O)Nc1ccc(C(=O)N2CCN(c3ccccc3F)CC2)cc1,1.25%
9,O=C(NC1CC1)c1ccc(-c2cccc(C(=O)NCc3ccccc3)n2)cc1,-1.55%
10,CCOC(=O)c1sc(=S)n(-c2ccc(Br)cc2)c1N,-1.26%
11,CCC(Cc1ccccc1)NC(=O)c1ccco1 (configuration not stated),0.495%
12,O=C1NC(=O)C(=Cc2cc([N+](=O)[O-])cc(Br)c2O)C(=O)N1,0.835%
13,CCc1nc(N2CCC(C(=O)O)CC2)c2oc3ccccc3c2n1,-2.33%
14,Cc1ccc(CNC(=O)CN2C(=O)C3C4C=CC(C4)C3C2=O)o1 (configuration not stated),0.668%
15,CCc1ccc(CN2CCc3nnc(-c4ccccc4)n3CC2)o1,-0.804%
16,CCCn1c(=N)c(C(=O)NCc2ccc(C)cc2)cc2c(=O)n3ccccc3nc21,1.57%
17,Cc1ccc(C)c(NC(=O)C(Cc2ccccc2)N2C(=O)c3cccc([N+](=O)[O-])c3C2=O)c1 (configuration not stated),1.63%
18,CC1=C(C(=O)N2CCOCC2)C(c2ccc(Cl)cc2)C2=C(CC(C)(C)CC2=O)N1 (configuration not stated),0.141%
19,CCCC(C)NS(=O)(=O)c1ccc(OCC(=O)OC)cc1 (configuration not stated),0.348%
20,CC(Nc1n[nH]c(=O)[nH]c1=O)C(=O)N/N=C/c1cccnc1 (configuration not stated),-0.752%
21,CCC(CC)NCc1cc(OC)c(OC)cc1Br,0.484%
22,COC(=O)c1c(-c2ccccc2)csc1NC(=O)c1ccc(OC)c([N+](=O)[O-])c1,6.64% (active)
23,COc1cccc(CC2(CCC(=O)NC3CCOC(C)(C)C3)CCC(=O)N2)c1 (configuration not stated),1.54%

row,Structure (SMILES),activation
1,Cc1ccc(C(=O)COC(=O)c2ccc3nc(-c4ccccc4)c(-c4ccccc4)nc3c2)cc1,-0.519%
2,N#Cc1c(SCC(=O)Nc2ccc(Br)cc2)nsc1SCC(=O)Nc1ccc(Br)cc1,-0.245%
3,O=C(CN1C(=O)COc2ccc(Cl)cc21)Nc1ccccc1F,0.859%
4,Cc1ccc2nc3c(cc(C(=O)NC4CCCCC4)c(=N)n3C(C)C)c(=O)n2c1,0.735%
5,O=C(c1ccc(CNS(=O)(=O)c2ccc(Cl)cc2)cc1)N1CCCC1,6.5% (active)
6,O=C(/C=C/Nc1ccccc1NS(=O)(=O)c1ccc([N+](=O)[O-])cc1)c1ccco1,6.93% (active)
7,CCn1c(COc2ccccc2OC)nnc1SCC(=O)NC,1.05%
8,COc1ccc(NC(=O)C2CC(=O)N(C3CCCCC3)C2)cc1 (configuration not stated),0.591%
9,CC(=O)Nc1nnc(CCOCC(C)OCCc2nnc(NC(C)=O)s2)s1 (configuration not stated),5.04% (active)
10,O=C1NC(=O)N(c2cccc(Br)c2)C(=O)/C1=C/c1cccc([N+](=O)[O-])c1,1.88%
11,CC(C)COC(=O)c1ccc(NC(=O)C2C3C=CC(C3)C2C(=O)O)cc1 (configuration not stated),6.08% (active)
12,COc1cc2ccccc2cc1C(=O)Nc1nc2ccc3ccccc3c2s1,-1.09%
13,CCOc1ccccc1OCCCNCc1ccccc1,0.0114%
14,Cc1ccc(NC(=O)Cn2c(C)c(C=O)c3ccccc32)cc1C,1.3%
15,CCNc1nc(NCC)nc(C(=O)O)n1,-0.247%
16,COc1ccc(N2CCN(c3nc(Nc4ccc(C)c(Cl)c4)nc(N4CCCC4)n3)CC2)cc1,-0.777%
17,CCOC(=O)c1sc2nc(SCc3ccc(Cl)cc3)n(Cc3cccc(Cl)c3)c(=O)c2c1C,-0.446%
18,CCN1CCN(c2cc(Nc3cc(OC)c(OC)c(OC)c3)c3c4c(onc24)-c2ccccc2C3=O)CC1,-0.784%
19,CCCCN(C)C(=O)C1(c2ccc(OC)cc2)CCOCC1,0.343%
20,O=C(c1cc([N+](=O)[O-])ccc1NC1CCCCC1)N1CCOCC1,9.09% (active)
21,CCOC(=O)c1sc2nc(SCC(=O)N(C)Cc3ccccc3)n(Cc3ccc4c(c3)OCO4)c(=O)c2c1C,5.39% (active)
22,O=C(COc1ccc(S(=O)(=O)NCCc2ccccc2)cc1)NC1CC1,5.83% (active)
23,Cc1sc2nc(CN(C(=O)C3CC3)C3CCCC3)[nH]c(=O)c2c1C,0.605%
